Measurements as given in PubChem BioAssay (Tox21).
“And” between values parts separate entries of the source, which are not always exact repeats. Identical values can stand only once. Results filed as inconclusive are left out. A call without a number means that no potency is given here. The source holds several records for some structures; these can differ, active in one and inactive in another. The source made the active and inactive calls. Unless noted, calls follow the shape of the dose curve; as a rule, active = well fitted curve in the direction sought with a large enough effect in the repeat runs; inconclusive = weak or mixed curves; inactive = no such curve, though single readings can be large; an effect the other way counts as inactive or inconclusive.

Assays:
[1] = qHTS assay to test for compound auto fluorescence at 535 nm (green) in HEK293 cells (AID 720680)
[2] = qHTS assay to test for compound auto fluorescence at 460 nm (blue) in HEK293 cell free culture (AID 720681)
How it was run: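 Compounds were added to cell-free DMEM with 10% FBS and fluorescence read directly. The blue channel used 405 nm excitation and 460 nm emission, with triamterene as the reference fluorophore.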

[3] = qHTS assay to test for compound auto fluorescence at 535 nm (green) in HEK293 cell free culture (AID 720682)
How it was run: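 Measurement is a direct plate read of green fluorescence (485 nm in, 535 nm out) after compound addition to serum-supplemented DMEM lacking cells, with fluorescein used to express intensities.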

[4] = qHTS assay to test for compound auto fluorescence at 590 nm (red) in HEK293 cell free culture (AID 720683)
How it was run: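 Cell-free wells of DMEM with 10% FBS received compound, and intrinsic fluorescence was read at excitation/emission 540/590 nm. Values expressed as equivalence to Rose Bengal sodium.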

[5] = qHTS assay to test for compound auto fluorescence at 590 nm (red) in HepG2 cell free culture (AID 720684)
How it was run: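 Compound was pinned into wells holding MEM with 10% FBS and no cells, and red fluorescence was read at Ex/Em 540/590 nm. Signal is expressed as auto fluorescence equivalency relative to Rose Bengal sodium.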

[6] = qHTS assay to test for compound auto fluorescence at 460 nm (blue) in HepG2 cell free culture (AID 720685)
How it was run: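 Compound (23 nL) or DMSO pinned into cell-free MEM with 10% FBS; blue fluorescence read at 405/460 nm excitation/emission, expressed as auto-fluorescence equivalency to triamterene.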

[7] = qHTS assay to test for compound auto fluorescence at 535 nm (green) in HepG2 cell free culture (AID 720686)
[8] = qHTS assay to test for compound auto fluorescence at 460 nm (blue) in HepG2 cells (AID 720687)
How it was run: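 HepG2 cells in MEM with 10% FBS, attached overnight at 37 C, were exposed to compound or DMSO for 1 hr at 37 C, 5% CO2. Blue fluorescence was read at 405/460 nm, with triamterene as reference fluorophore.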

[9] = qHTS assay to identify small molecule antagonists of the glucocorticoid receptor (GR) signaling pathway - cell viability counter screen (AID 720693); also: nearly all actives have a fitted effect of over 55% in size
[10] = qHTS assay for identifying genotoxic compounds that show differential cytotoxicity against isogenic chicken DT40 cell lines with known DNA damage response pathways - wild type cell line (AID 743012); also: nearly all actives have a fitted effect of over 60% in size; also: potency is read from the fitted curve at half-maximal effect
How it was run: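 Wild-type DT40 cells (300/well) exposed to compounds for 40 hours at 37 C/5% CO2. Viability read by CellTiter-Glo luminescence after 30 min at room temperature.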

[11] = qHTS assay for identifying genotoxic compounds that show differential cytotoxicity against isogenic chicken DT40 cell lines with known DNA damage response pathways - Rev3 mutant cell line (AID 743014); also: nearly all actives have a fitted effect of over 55% in size; also: potency is read from the fitted curve at half-maximal effect
[12] = qHTS assay for identifying genotoxic compounds that show differential cytotoxicity against isogenic chicken DT40 cell lines with known DNA damage response pathways - Rad54/Ku70 mutant cell line (AID 743015); also: nearly all actives have a fitted effect of over 60% in size; also: potency is read from the fitted curve at half-maximal effect
[13] = qHTS assay to identify small molecule antagonists of the androgen receptor (AR) signaling pathway - cell viability counter screen (AID 743033; also: nearly all actives have a fitted effect of over 45% in size; also: potency is read from the fitted curve at half-maximal effect)
[14] = qHTS assay to identify small molecule antagonists of the androgen receptor (AR) signaling pathway using the MDA cell line - cell viability counter screen (AID 743041; also: nearly all actives have a fitted effect of over 45% in size)
How it was run: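 MDA-kb2 AR-luc cells (MMTV-luciferase, AR/GR responsive) treated with compounds plus R1881 agonist for 16 h at 37C. CellTiter-Fluor added at 15.5 h; fluorescence read after 30 min in the same wells.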

[15] = target: Glucocorticoid receptor (Homo sapiens) (UniProt P04150); experiment: qHTS assay to identify small molecule agonists of the glucocorticoid receptor (GR) signaling pathway (AID 720691; active = well fitted activation curve with a large enough effect in the signal ratio in the repeat runs, not every such curve was filed as active; the % refers to the signal ratio; also: potency is read from the fitted curve at half-maximal effect)
Chain of Glucocorticoid receptor (Homo sapiens) (P04150 whole entry, looked up): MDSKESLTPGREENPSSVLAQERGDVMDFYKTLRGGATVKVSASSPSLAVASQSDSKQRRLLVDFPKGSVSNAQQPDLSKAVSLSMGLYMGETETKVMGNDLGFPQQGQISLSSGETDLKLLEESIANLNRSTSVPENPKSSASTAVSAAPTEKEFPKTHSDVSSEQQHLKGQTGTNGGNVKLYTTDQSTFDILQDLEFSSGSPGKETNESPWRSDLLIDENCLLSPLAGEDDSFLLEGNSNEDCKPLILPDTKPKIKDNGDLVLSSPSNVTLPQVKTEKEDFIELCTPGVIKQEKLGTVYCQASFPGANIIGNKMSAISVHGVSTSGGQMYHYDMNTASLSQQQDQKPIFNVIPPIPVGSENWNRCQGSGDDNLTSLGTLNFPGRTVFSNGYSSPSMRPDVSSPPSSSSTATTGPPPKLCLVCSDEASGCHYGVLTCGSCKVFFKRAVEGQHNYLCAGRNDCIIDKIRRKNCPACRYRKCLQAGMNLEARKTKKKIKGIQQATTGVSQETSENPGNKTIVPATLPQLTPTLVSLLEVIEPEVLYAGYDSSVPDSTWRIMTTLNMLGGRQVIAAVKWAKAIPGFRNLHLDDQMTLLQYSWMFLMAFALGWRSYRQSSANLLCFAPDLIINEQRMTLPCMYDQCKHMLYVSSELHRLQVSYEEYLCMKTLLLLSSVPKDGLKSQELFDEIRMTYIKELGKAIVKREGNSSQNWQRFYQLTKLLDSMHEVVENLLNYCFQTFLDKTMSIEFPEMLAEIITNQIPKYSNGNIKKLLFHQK
How it was run: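 GR-bla HeLa cells carrying a GRE-driven beta-lactamase reporter, exposed to compounds for 18 h at 37 C. Reporter activation read as fluorescence after 2 h with LiveBLAzer B/G FRET substrate at room temperature.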

[16] = target: Androgen receptor (Homo sapiens) (UniProt P10275); experiment: qHTS assay to identify small molecule antagonists of the androgen receptor (AR) signaling pathway (AID 743035; active = well fitted inhibition curve with a large enough effect in the signal ratio in the repeat runs, not every such curve was filed as active; the % refers to the signal ratio)
Chain of Androgen receptor (Homo sapiens) (P10275 whole entry, looked up): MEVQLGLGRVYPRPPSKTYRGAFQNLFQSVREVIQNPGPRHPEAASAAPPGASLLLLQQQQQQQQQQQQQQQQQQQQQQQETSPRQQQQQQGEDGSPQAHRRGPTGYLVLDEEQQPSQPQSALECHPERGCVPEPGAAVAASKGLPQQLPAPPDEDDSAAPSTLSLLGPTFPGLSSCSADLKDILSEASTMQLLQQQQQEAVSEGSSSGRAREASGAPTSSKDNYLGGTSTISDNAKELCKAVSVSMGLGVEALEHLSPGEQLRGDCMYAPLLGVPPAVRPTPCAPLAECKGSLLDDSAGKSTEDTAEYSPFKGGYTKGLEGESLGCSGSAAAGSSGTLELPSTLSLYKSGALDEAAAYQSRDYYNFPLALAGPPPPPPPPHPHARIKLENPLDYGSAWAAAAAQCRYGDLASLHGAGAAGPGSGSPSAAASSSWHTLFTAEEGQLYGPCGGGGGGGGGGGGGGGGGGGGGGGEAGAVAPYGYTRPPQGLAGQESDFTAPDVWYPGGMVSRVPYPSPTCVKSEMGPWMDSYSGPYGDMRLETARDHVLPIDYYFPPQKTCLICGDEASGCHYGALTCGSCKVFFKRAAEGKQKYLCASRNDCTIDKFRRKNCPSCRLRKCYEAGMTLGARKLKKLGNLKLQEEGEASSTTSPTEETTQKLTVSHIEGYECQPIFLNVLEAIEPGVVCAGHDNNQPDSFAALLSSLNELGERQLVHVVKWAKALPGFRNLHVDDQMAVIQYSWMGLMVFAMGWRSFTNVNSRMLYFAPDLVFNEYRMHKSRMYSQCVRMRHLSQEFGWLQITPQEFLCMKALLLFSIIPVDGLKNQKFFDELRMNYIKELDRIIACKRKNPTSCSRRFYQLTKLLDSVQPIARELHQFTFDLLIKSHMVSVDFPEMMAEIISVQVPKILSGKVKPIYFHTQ
How it was run: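 HEK293 cells stably carrying UAS-beta-lactamase reporter, 2,000/well, given compounds plus R1881 agonist and incubated 16 h at 37C. LiveBLAzer B/G FRET substrate then added for 2 h at room temperature before fluorescence reading.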

[17] = target: Androgen receptor (Homo sapiens) (UniProt P10275); experiment: qHTS assay to identify small molecule agonists of the androgen receptor (AR) signaling pathway (AID 743036; active = well fitted activation curve with a large enough effect in the signal ratio in the repeat runs, with a control signal flat, not every such curve was filed as active; the % refers to the signal ratio)
How it was run: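 Beta-lactamase under UAS control, stably integrated in HEK293 GripTite cells, reports receptor activation. After 16 h compound treatment, cells received FRET substrate for 2 h at room temperature before fluorescence reading.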

[18] = target: Androgen receptor (Homo sapiens) (UniProt P10275); experiment: qHTS assay to identify small molecule agonists of the androgen receptor (AR) signaling pathway using the MDA cell line (AID 743040; also: nearly all actives have a fitted effect of over 20% in size)
How it was run: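 MDA-kb2 breast carcinoma cells carrying MMTV-luciferase (responsive to AR and GR), plated 5 h then treated 16 h with compounds at 37C, 0% CO2. Read-out was ONE-Glo luminescence after 30 min at room temperature.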

[19] = target: Androgen receptor (Homo sapiens) (UniProt P10275); experiment: qHTS assay to identify small molecule antagonists of the androgen receptor (AR) signaling pathway using the MDA cell line (AID 743042; also: nearly all actives have a fitted effect of over 55% in size; also: potency is read from the fitted curve at half-maximal effect)
How it was run: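 MDA-kb2 breast carcinoma cells carrying MMTV-luciferase (AR/GR responsive) were co-treated with compounds and the agonist R1881 for 16 h at 37C. Inhibition read as ONE-Glo luminescence; CellTiter-Fluor fluorescence measured in parallel for cytotoxicity.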

[20] = target: Glucocorticoid receptor (Homo sapiens) (UniProt P04150); experiment: qHTS assay to identify small molecule antagonists of the glucocorticoid receptor (GR) signaling pathway (AID 720692; active = well fitted inhibition curve with a large enough effect in the signal ratio in the repeat runs, not every such curve was filed as active; the % refers to the signal ratio)
How it was run: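 GR-bla HeLa cells carrying a GRE-driven beta-lactamase reporter received compound after 4 h plating, then dexamethasone (5 nM final). After 18 h at 37C, the FRET substrate was loaded for 2 h at room temperature and fluorescence read.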

| SMILES | Potency [1] | outcome [2] | Potency [3] | Potency [4] | Potency [5] | outcome [6] | Potency [7] | outcome [8] | Potency [9] | Potency [10] | Potency [11] | Potency [12] | Potency [13] | Potency [14] | Potency [15] | Potency [16] | outcome [17] | Potency [18] | Potency [19] | Potency [20] |
| --- | --- | --- | --- | --- | --- | --- | --- | --- | --- | --- | --- | --- | --- | --- | --- | --- | --- | --- | --- | --- |
| c1ccc2sc(SSN3CCOCC3)nc2c1 | inactive | inactive | inactive | inactive | inactive | inactive | inactive | inactive | inactive | 2.43 µM (active) | 9.67 µM (active) and 2.73 µM (active) | 13.7 µM (active) and 2.17 µM (active) | 4.36 µM (active) |  |  |  |  |  |  |  |
| CC(=O)O[C@]1(C(C)=O)CC[C@H]2[C@@H]3C=C(Cl)C4=CC(=O)[C@@H]5C[C@@H]5[C@]4(C)[C@H]3CC[C@@]21C | inactive | inactive | inactive | inactive | inactive | inactive | inactive | inactive |  | 13.3 µM (active) and 12.2 µM (active) and 19.3 µM (active) | 21.1 µM (active) and 4.85 µM (active) and 15.4 µM (active) | 23.7 µM (active) and 7.69 µM (active) and 21.7 µM (active) | inactive and 19.5 µM (active) | inactive |  |  |  |  |  |  |
| CC(C)OC(=O)C(C)(C)Oc1ccc(C(=O)c2ccc(Cl)cc2)cc1 | inactive | inactive | inactive | inactive | inactive | inactive | inactive | inactive |  |  | 24.3 µM (active) | 15.4 µM (active) | inactive and 43.6 µM (active) |  | inactive | inactive | inactive | inactive | inactive and 48.6 µM (active) |  |
| CCCCCCCCCCCO | inactive | inactive | inactive | inactive | inactive | inactive | inactive | inactive | inactive | inactive and 48.6 µM (active) | inactive and 54.5 µM (active) | inactive and 61.1 µM (active) | inactive | inactive |  |  |  |  |  |  |
| C#C[C@]1(O)CC[C@H]2[C@@H]3CCc4cc(OC)ccc4[C@H]3CC[C@@]21C | inactive | inactive | inactive | inactive | inactive | inactive | inactive | inactive |  | 5.31 µM (active) and 3.86 µM (active) | 5.96 µM (active) and 4.86 µM (active) | 6.68 µM (active) and 6.86 µM (active) | inactive | inactive | inactive |  |  |  |  |  |
| c1ccc2c(c1)c1cccc3ccc4cccc2c4c31 | inactive | inactive | inactive | inactive | inactive | inactive | inactive | inactive |  |  | inactive | inactive | inactive | inactive | 48.6 µM (active) and inactive |  |  | inactive | inactive |  |
| CC(C)(C)NC(=O)[C@H]1CC[C@H]2[C@@H]3CC[C@H]4NC(=O)C=C[C@]4(C)[C@H]3CC[C@]12C | inactive | inactive | inactive | inactive |  | inactive | inactive | inactive | inactive | inactive | inactive and 60.4 µM (active) and 27.3 µM (active) | inactive and 68.6 µM (active) | inactive | inactive | inactive |  |  |  |  | inactive |
| COC(C)COC(C)COC(C)CO (stereo unspecified) | inactive | inactive | inactive | inactive | inactive | inactive | inactive | inactive |  | inactive | inactive | inactive | inactive | inactive |  | inactive | inactive | inactive | inactive |  |
| COC(=O)CCC(=O)OC | inactive | inactive | inactive | inactive | inactive | inactive | inactive | inactive |  | inactive | inactive | inactive | inactive | inactive | inactive |  |  |  |  |  |
| CCOCCOCCO | inactive | inactive | inactive | inactive | inactive | inactive | inactive | inactive |  | inactive | inactive | inactive | inactive | inactive | inactive | inactive | inactive | inactive | inactive |  |
| O=c1oc(=O)c2cc3c(=O)oc(=O)c3cc12 | inactive | inactive | inactive | inactive | inactive | inactive | inactive | inactive | inactive | inactive | inactive | inactive | inactive | inactive |  |  |  |  |  |  |
| C#C[C@]1(O)CC[C@H]2[C@@H]3CCC4=Cc5oncc5C[C@]4(C)[C@H]3CC[C@@]21C | inactive | inactive | inactive | inactive | inactive | inactive | inactive | inactive |  |  | inactive and 24.3 µM (active) | 13.7 µM (active) | inactive and 38.9 µM (active) | inactive | inactive |  |  |  |  |  |
| Cn1cnc([N+](=O)[O-])c1Sc1ncnc2nc[nH]c12 | inactive | inactive | inactive | inactive | inactive | inactive | inactive | inactive |  | inactive | inactive and 52.6 µM (active) | inactive | inactive | inactive | inactive |  |  |  |  |  |
| NNc1ccc(C(=O)O)cc1 | inactive | inactive | inactive | inactive | inactive | inactive | inactive | inactive | inactive | inactive | inactive | inactive | inactive | inactive |  |  |  |  |  |  |
| Nc1ccc(S(=O)(=O)Nc2cnc3ccccc3n2)cc1 | inactive | inactive | inactive | inactive | inactive | inactive | inactive | inactive |  |  | inactive | inactive | inactive | inactive | inactive |  |  |  |  |  |
| O=C=Nc1ccc(Cc2ccc(N=C=O)cc2)cc1 | inactive | inactive | inactive | inactive | inactive | inactive | inactive | inactive |  | 21.3 µM (active) and inactive | 10.7 µM (active) and inactive | inactive | inactive | inactive | inactive |  |  |  |  |  |
